Bioassay records deposited in PubChem by University of Kansas High Throughput Screening Laboratory.
Shown is part of a subset that was picked to be rich in hits.
Pf apPOL block: Pf-apPOL DNA polymerase inhibition. Recombinant Pf-apPOL, molecular beacon fluorescence, 1.5 h. inhibition, % at 10 µM. 210,000 tested, 0.25% active
mHTT-CaM PPI inh: inhibitors of human mutant huntingtin-calmodulin interaction; 190,000 tested, 3.6% active; inhibition, % at 15 µM; AlphaScreen His-mHTT/GST-CaM binding, luminescence; P42858; AID 1671202;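 further: 0% = both proteins with DMSO and 100% = one protein alone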
Numbers without * were called inactive; . = no result given. No stated cut-off is given here; in the data, active means inhibition above about 50%; inactive means the rest.

SMILES	Pf apPOL block	mHTT-CaM PPI inh
CCCC(=O)N1CCc2cn(CC(C)C)c3cccc(c23)C1	-4	53*
COc1ccc(OC)c(C2c3c(oc4cc(OC)ccc4c3=O)C(=O)N2CCN(C)C)c1 (stereo unspecified)	-6	1
Cc1nc2ccccc2n1CC(O)COc1ccccc1Cl (stereo unspecified)	-5	58*
NCCN1C(=O)S/C(=C\c2ccc(F)c(Oc3ccccc3)c2)C1=O	-14	71*
COc1ccccc1-c1nc(C2CCCN(C(=O)c3cc(F)ccc3F)C2)no1 (stereo unspecified)	-3	8
CN(C)c1ccc(C(=O)N2CCC(c3cc(N)on3)CC2)cc1	0	-8
Cc1cccc(Oc2cc(NC(=O)Cn3cnc([N+](=O)[O-])n3)cc([N+](=O)[O-])c2)c1	4	57*
COc1ccc(C2/C=C\CC(OCc3ccccc3)CC(=O)N2Cc2cccc(F)c2)cc1 (stereo unspecified)	-7	100*
Cc1cccc(N=C2C(=O)Nc3ccc(Br)cc32)c1C	0	66*
Fc1ccc(N2COc3ccc(Cl)cc3C2)cc1	-5	50*
COc1ccc(-n2nc3c(c2NC(=O)c2ccccc2)CSC3)cc1	-1	31
COc1cccc(CN2CCc3c(cc(C(=O)Nc4ccccc4)n3C)C2)c1	0	59*
CC[C@@H](CO)Nc1cccc2c1S(=O)(=O)N(Cc1cn(Cc3cccc(C(F)(F)F)c3)nn1)Cc1ccccc1O2	-6	-13
COc1ccc(N2CCN(c3ncc4c(n3)CCN(Cc3ccccc3OC)C4)CC2)cc1	-5	53*
COc1ccc(-c2coc3cc4oc(=O)c5c(c4cc23)CCC5)cc1F	0	1
O=[N+]([O-])c1ccc(O)c(C=Nc2cccc3ncccc23)c1	-2	26
CC1(C)CC(N2C(=O)OC(C)(C)C2(C)O)CC(C)(C)N1 (stereo unspecified)	0	-4
CCCNc1cc(N2CCC(CCC(=O)NCc3cc(F)cc(F)c3)CC2)ncn1	-4	23
COc1ccc(-c2ccc(/C=C/c3cc(C(F)(F)F)[nH]c(=O)n3)o2)c([N+](=O)[O-])c1	-3	24
NS(=O)(=O)c1ccc(-c2ccc(C=NO)o2)cc1	-1	.
Oc1ccccc1-c1cc(-c2ccccc2)n[nH]1	-248	35
Cc1ccc(-c2ccc(/C=C/[N+](=O)[O-])o2)c(Br)c1	1	79*
COc1ccc(N=C2SC(C(=O)O)CC(=O)N2Cc2ccc(F)cc2)cc1 (stereo unspecified)	3	-4
O=C(CC1CCCCC1)NCc1ccc2[nH]c3c(c2c1)CCCC3	-5	92*
CC(=O)N1CCc2sc(C(=O)NCc3ccc(C)cc3)cc2C1	0	5
SMILES	Pf apPOL block	mHTT-CaM PPI inh
CCOc1ccc(N/C=C/C(=O)c2cccs2)c([N+](=O)[O-])c1	-5	38
O=C(NCc1ccc(Br)cc1)c1ccc(-c2cncnc2)nc1	0	-2
COc1ccc(N(CC(=O)Nc2ccc(OC)c(OC)c2)S(C)(=O)=O)cc1Cl	-4	7
Cc1cc(=O)n2[nH]c(C)c(-c3ccc(Cl)cc3)c2n1	-7	-3
COc1ccc(NC(=O)c2ccc(-c3ccc(Br)cc3)o2)c(OC)c1	-1	-1
CNc1cc(-n2nc(C)cc2-c2ccccc2)ncn1	7	3
CN(C)C(=O)c1cccnc1SCCS(=O)(=O)c1ccccc1	6	.
O=C(Nc1cccc(-c2ccc3nnc(-c4cccnc4)n3n2)c1)c1ccc(F)cc1F	-3	80*
Oc1cccc2ccc(/C=C/c3ccccc3Cl)nc12	5	52*
CC1(C)CC(=O)C2=C(C1)Nc1ccccc1NC2c1ccc(-c2ccc([N+](=O)[O-])cc2Cl)o1 (stereo unspecified)	-3	50
Cc1ccnc(Nc2ccc(N3CCN(C(=O)c4cnccn4)CC3)nn2)c1	-8	90*
Cc1cccc(NC(c2ccccc2F)c2ccc3ccc(C)nc3c2O)n1 (stereo unspecified)	-4	71*
CCn1c(C2CCN(Cc3ccc(F)cc3)C2)nc2cccnc21 (stereo unspecified)	-8	12
O=C(NCc1ccccc1)c1cc(N2C(=O)C=CC2=O)ccc1Cl	-2	31
Cc1cc(=O)[nH]c(-n2nc(C3CC3)cc2NC(=O)C2(c3ccc(Cl)cc3)CCCC2)n1	-71	57*
CC(=O)c1ccc(O)c2c1C1C=CCC1C(c1ccc(Cl)cc1)N2 (stereo unspecified)	-7	64*
CCCn1cc2c3c(cccc31)CN(C(=O)c1ccc(OC)cc1)CC2	-3	78*
COCCN(CCOC)Cc1c(O)ccc2c(-c3cc4ccccc4oc3=O)cc(=O)oc12	0	-4
Cc1ccc(S(=O)(=O)N=C2C=CC(=O)C=C2)cc1	-5	46
Cc1ccccc1CNC(=O)CCSc1ccccc1	-8	-9
COc1ccc(-c2csc(NC(=O)c3cccs3)n2)cc1	-5	3
CCOc1ccc(NC(=O)c2nnn(-c3ccccc3OC)c2N)cc1	-7	3
CCC(=O)N1CCCN(c2ccc(NC(=O)Cc3ccccc3)cn2)CC1	-4	6
O=C(Nc1nnc(-c2ccc3c(c2)CCCC3)o1)c1ccno1	-1	-9
O=C(NCC1(CO)CC1)c1ccccc1F	-9	-20
SMILES	Pf apPOL block	mHTT-CaM PPI inh
COC(=O)c1ccc2nc(NC(=O)c3cc(C)oc3C)sc2c1	1	-15
O=C(c1ccc(Cl)cc1)N1CCC(n2c(-c3ccco3)nc3cccnc32)C1 (stereo unspecified)	-8	77*
C(=NCc1cccs1)c1cccs1	-3	.
COc1ccccc1NC(=O)c1c(N)sc2c1CCCC2	-4	31
O=[N+]([O-])c1ccc(Cl)c(S(=O)(=O)Nc2ccc3oc4c(c3c2)CCCC4)c1	22	68*
CCN(CC)c1ccc(N=C2C(=O)Nc3ccccc32)cc1	-39	100*
CC(C)n1cc(C2=CCN(C(=O)NC3CCCCC3)CC2)c2cccnc21	-7	16
CCc1nc(C)c2c(=O)[nH]ccn12	4	2
Cn1c(=O)c(N2CCN(C(=O)Cc3ccc(F)cc3)CC2)nc2ccncc21	-2	-1
